Screening results: PubChem, Sanford-Burnham Center for Chemical Genomics
Compounds with a hit are over-represented: about 28% of the library has one in this group of screens.
Pyk2 oligo antag: antagonists of human Pyk2 oligomerization | Q14289 | Q293 cells, Pyk2 FERM NanoBiT luminescence; hits give low values | z-score (the deposit names both 25 µM and 10 µM) | hit rate 0.83% among 99,000 | AID 1347419;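 active = Z-score of -3 or lower, scaled per plate to the spread of control and sample wells; inactive = z-score above -3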;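 also: negative z-score means lost luminescence so less FERM oligomerization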
CYP2C19 inh: human CYP2C19 inhibition; P33261; CYP2C19 Supersomes, luciferin-H EGE luminescence, 30 min; inhibition, % at 5 µM; hit rate 21% among 96,000; AID 778;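 active = CYP2C19 inhibition above a set limit at 5 µM in the primary screen, cut at about 50% in these data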;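 also: plate controls were negative control wells for no effect and 2.5 mM tranylcypromine positive control for full effect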
CYP2C9 inh: blocks human cytochrome P450 2C9; P11712; CYP2C9 Supersomes, luciferin-H conversion, luminescence; inhibition, % at 5 µM; hit rate 20% among 96,000; AID 777;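 active = blocking of liver enzyme CYP2C9 beyond about 50% at 5 µM, limit read from the data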
Target sequence (P11712 whole entry, looked up): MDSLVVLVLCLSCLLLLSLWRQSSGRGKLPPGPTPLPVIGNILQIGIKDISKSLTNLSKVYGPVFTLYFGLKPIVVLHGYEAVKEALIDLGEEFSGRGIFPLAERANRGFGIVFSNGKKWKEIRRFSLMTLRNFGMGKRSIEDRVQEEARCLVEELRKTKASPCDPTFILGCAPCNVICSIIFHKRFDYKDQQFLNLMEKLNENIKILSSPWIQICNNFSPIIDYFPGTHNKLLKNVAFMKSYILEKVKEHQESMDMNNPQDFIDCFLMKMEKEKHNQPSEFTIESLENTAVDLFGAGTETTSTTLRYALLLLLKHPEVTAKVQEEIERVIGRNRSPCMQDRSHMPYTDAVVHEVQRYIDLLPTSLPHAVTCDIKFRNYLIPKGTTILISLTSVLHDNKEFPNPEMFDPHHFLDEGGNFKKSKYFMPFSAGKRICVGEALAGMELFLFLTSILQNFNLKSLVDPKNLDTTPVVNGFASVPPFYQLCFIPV
CYP2C9 act: increases human cytochrome P450 2C9 activity; activation factor at 5 µM; AID 1024; recombinant CYP2C9, luciferin-H conversion, luminescence; hits give high values; factor 1 = untreated enzyme, 0 = blocked; hit rate 1.4% among 96,000; P11712;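 active = activation factor of 2 or more for CYP2C9 at a 5 µM dose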;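 also: 0 = sulfaphenazole-blocked wells and 1 = vehicle-only wells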
CYP2C19 activ: activators of human cytochrome P450 2C19. P33261. recombinant CYP2C19, luciferin-H EGE luminescence; hits give high values; 0 = fully inhibited enzyme, 1 = untreated enzyme. activation factor at 5 µM. 96,000 tested, under 10 active. AID 1025;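 active = activation factor of at least 2 at 5 µM in the primary screen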;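 also: 0 = wells with 2.5 mM tranylcypromine and 1 = vehicle-only wells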
* hit, by the source's call; nt = no result shown.

SMILES | Pyk2 oligo antag | CYP2C19 inh | CYP2C9 inh | CYP2C9 act | CYP2C19 activ
Cc1nn(-c2ccccc2)c2sc(-c3n[nH]c(=S)o3)cc12 | -0.3 | -6 | 66* | 0.3 | 1.1
CCn1nc(C)c(/C=C2\CCCC3=C2OC(N)=C(C#N)C3c2c(C)nn(CC)c2C)c1C (stereo not drawn) | nt | 15 | 17 | 0.8 | 0.9
O=c1c(Cl)nc2cc(Cl)ccc2n1CCNc1ncc(C(F)(F)F)cc1Cl | 0.71 | 73* | 47 | 0.5 | 0.3
C=CCNC(=O)c1ccc(-c2nc(-c3ccc(Cl)c(Cl)c3)cs2)cc1 | 0.94 | 24 | 15 | 0.8 | 0.8
C=C(C)CSc1nc2c(cc1C#N)CCC2 | 0.08 | 80* | 45 | 0.6 | 0.2
COc1ccc(CCNC(=O)c2[nH]c(C)c(C(C)=O)c2C)cc1 | 1 | 50* | 73* | 0.3 | 0.5
O=C(NC1CCCCC1)C(c1ccc(F)cc1)N(Cc1ccc2c(c1)OCO2)C(=O)c1cnsn1 (stereo not drawn) | -1.6 | nt | nt | nt | nt
COC(=O)c1c(NC(=O)CN2CCCC(C)C2)c2c(C)cccc2n1C (stereo not drawn) | 0.64 | 11 | -3 | 1 | 0.9
COc1ccccc1N1CCN(C(=O)CSc2ncccc2-c2nc3ccccc3[nH]2)CC1 | -0.03 | 74* | 58* | 0.4 | 0.3
O=C(CCC(=O)N(c1ccc(F)cc1)C(C(=O)NC1CCCC1)c1ccncc1)Nc1cccnc1 (stereo not drawn) | -0.06 | nt | nt | nt | nt
Nc1nc(-c2ccc([N+](=O)[O-])cc2)cs1 | -0.5 | nt | nt | nt | nt
Cc1ccc2nc(NC(=O)Cn3cc4c(n3)CCCCC4)sc2c1 | nt | 29 | 66* | 0.3 | 0.7
CC(=O)OC(C(=O)N1CCN(c2ccc(F)cc2)CC1)c1ccccc1 (stereo not drawn) | -0.27 | nt | nt | nt | nt
CCc1ccccc1Nc1nc(N)nc(CSCC(=O)c2cc(C)n(C)c2C)n1 | -0.26 | 85* | 66* | 0.3 | 0.1
CCOCCOCN(C#N)c1nc(OC)nc(N(C)C)n1 | 0.77 | 64* | -44 | 1.4 | 0.4
c1cncc(-c2nnc3sc(C4CCCCC4)nn23)c1 | 0.89 | 94* | 34 | 0.7 | 0.1
N#Cc1cc2c(nc1SCc1cccnc1)CCCC2 | -1.1 | 78* | 60* | 0.4 | 0.2
CCOC(=O)c1c(NC(=O)CSc2nnnn2-c2ccc(OC)cc2)sc(C)c1C | 0.47 | 24 | 32 | 0.7 | 0.8
CC1CCCCC1NC(=O)COC(=O)COc1ccc(Cl)cc1 (stereo not drawn) | 1.4 | -7 | -6 | 1.1 | 1.1
NC(=O)CSc1nnc(C2CC2)n1-c1ccccc1 | 0.45 | -9 | 1 | 1 | 1.1
O=C(c1cnc2ccccn2c1=O)N1CCc2ccccc21 | -0.41 | 4 | -35 | 1.4 | 1
Cc1csc(NC(=O)c2nc(-c3ccccc3)n(-c3ccccc3)n2)n1 | -1.9 | 43 | 75* | 0.2 | 0.6
CCOC(=O)c1c(NC(=O)CSc2nnc(C)s2)sc2c1CCC(CC)C2 (stereo not drawn) | -2 | nt | nt | nt | nt
CC1=CC(C)(C)N2C(=O)C3(C(C#N)=C(N)Oc4cc(O)ccc43)c3cccc1c32 (stereo not drawn) | -2.1 | 32 | 51* | 0.5 | 0.7
O=C1CS/C(=C\[N+](=O)[O-])N1c1ccccc1 | -0.79 | 6 | 6 | 0.9 | 0.9
SMILES | Pyk2 oligo antag | CYP2C19 inh | CYP2C9 inh | CYP2C9 act | CYP2C19 activ
C=CCn1c(SCC(=O)Nc2cc(C)nn2-c2ccccc2)nnc1C1CCCCC1 | 1 | 66* | 42 | 0.6 | 0.3
COCCNC(=O)Cn1nc(C(F)(F)F)c(Br)c1C | 0.22 | 35 | 52* | 0.5 | 0.6
O=C(Nc1ccc(N2CCOCC2)cc1)Nc1cnsn1 | 0.85 | 2 | -5 | 1 | 1
COc1ccc(S(=O)(=O)N2CCCC(C(=O)Nc3cccnc3)C2)cc1Cl (stereo not drawn) | 1.2 | nt | nt | nt | nt
N#CC1=C(N)NC(SCc2ccc(F)cc2)=C(C#N)C12CCCCC2 | -1.4 | 100* | 100* | 0 | 0
Cc1sc2ncn(CC(=O)NCc3ccccn3)c(=O)c2c1S(=O)(=O)N1CCOCC1 | 1.3 | nt | nt | nt | nt
Cc1c(O)ccc2c3c(c(=O)oc12)CCCC3 | 0.67 | 69* | -199 | 3* | 0.3
CCOC(=O)C1=C(Nc2ccc(C)cc2)CC(C)(O)C(C(=O)OCC)C1c1ccccc1 (stereo not drawn) | -0.19 | 3 | -7 | 1.1 | 1
COc1ccc(CC(=O)OCc2cc3cccc(C)c3[nH]c2=O)cc1 | 0.93 | -1 | 1 | 1 | 1
CCc1nc2ccccc2n1Cc1ccccc1OC | 0.3 | 96* | 65* | 0.3 | 0
COc1ccc(CC(=O)Nc2cccc(-c3nnc(-c4ccccc4)o3)c2)cc1OC | -3.6* | 85* | 78* | 0.2 | 0.2
O=C(c1ccc(COCC(F)(F)F)o1)N1CCCCCC1 | -0.17 | 51* | 4 | 1 | 0.5
